Assay results taken from PubChem BioAssay AID651699 (Sanford-Burnham Center for Chemical Genomics, 2012).
Out of some 360,000 compounds screened, about 2,100 (0.58%) were called active. Rule as the data show it: active = inhibition above about 36%; inactive = the rest. Many of the other results were omitted from the sample, so actives are more common in it than they were.

Each compound was assayed against NEDD8-conjugating enzyme Ubc12 (Homo sapiens) + NEDD8-activating enzyme E1 regulatory subunit (Homo sapiens) (UniProt P61081+Q13564) (assay: NEDD8 transfer onto cullin, blockade – biochemical, TR-FRET, uHTS, NAE and Ubc12, primary screen (AID 651699)). Details: TR-FRET cullin neddylation, at 25 µM, hits give high values.
Sequence of NEDD8-conjugating enzyme Ubc12 (Homo sapiens) + NEDD8-activating enzyme E1 regulatory subunit (Homo sapiens) (P61081 whole entry, looked up): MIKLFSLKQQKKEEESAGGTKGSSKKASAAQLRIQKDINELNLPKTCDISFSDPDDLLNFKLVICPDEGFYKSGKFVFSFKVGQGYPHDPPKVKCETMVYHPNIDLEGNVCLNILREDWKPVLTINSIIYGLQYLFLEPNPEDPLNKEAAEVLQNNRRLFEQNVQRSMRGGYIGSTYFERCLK
Sequence of NEDD8-conjugating enzyme Ubc12 (Homo sapiens) + NEDD8-activating enzyme E1 regulatory subunit (Homo sapiens) (Q13564 whole entry, looked up): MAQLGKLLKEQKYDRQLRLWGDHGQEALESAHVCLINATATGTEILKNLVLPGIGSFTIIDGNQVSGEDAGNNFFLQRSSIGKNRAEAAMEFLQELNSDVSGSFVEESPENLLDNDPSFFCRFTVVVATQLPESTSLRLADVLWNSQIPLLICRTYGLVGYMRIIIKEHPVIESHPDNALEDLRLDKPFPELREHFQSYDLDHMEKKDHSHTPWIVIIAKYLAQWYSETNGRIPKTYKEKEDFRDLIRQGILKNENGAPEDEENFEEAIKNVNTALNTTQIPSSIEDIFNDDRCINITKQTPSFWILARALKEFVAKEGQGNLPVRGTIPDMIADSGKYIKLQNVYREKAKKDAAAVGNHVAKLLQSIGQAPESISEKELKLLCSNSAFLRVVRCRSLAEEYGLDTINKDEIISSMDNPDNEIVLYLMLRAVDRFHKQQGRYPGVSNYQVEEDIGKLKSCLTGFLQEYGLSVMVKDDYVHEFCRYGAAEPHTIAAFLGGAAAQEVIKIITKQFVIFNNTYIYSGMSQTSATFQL

Row | Compound | inhibition
1 | CCOc1ccc(NC(=O)CN(C)C(=O)Cc2sc(C)nc2-c2ccc(F)cc2)cc1OCC | -1.44% (inactive)
2 | CCOC(=O)c1cnn(Cc2ccccc2Cl)c1N | 4.25% (inactive)
3 | COc1ccc(Nc2ncc(C(=O)N3CCN(c4ccccc4OC)CC3)c3ccccc23)cc1 | 48.4% (active)
4 | O=C(NCc1cccc(C(F)(F)F)c1)c1ccc2sc(COCCO)nc2c1 | 3.36% (inactive)
5 | O=C(CCN1C(=O)C2C3CCC(C3)C2C1=O)Nc1ccc(Cl)cc1Cl (stereo not drawn) | 5.46% (inactive)
6 | COc1cc(C2/C(=C(\O)c3ccc4c(c3)CC(C)O4)C(=O)C(=O)N2c2nnc(C)s2)cc(OC)c1OC (stereo not drawn) | -20.5% (inactive)
7 | Cc1cc(/C=C2/C(=N)N3C(=NC2=O)SN=C3S(C)(=O)=O)c(C)n1-c1ccccc1 | 44.8% (active)
8 | COc1ccc(Cl)cc1NC(=O)CN(C)C(=O)c1cn(-c2ccccc2)nc1-c1cccs1 | -140% (inactive)
9 | COc1cccc(NC(=O)CN(C)C(=O)/C=C/c2cn(-c3ccccc3)nc2-c2cccs2)c1 | 60.2% (active)
10 | O=C(Cn1cc(/C=N/NC(=O)c2cccc(C(F)(F)F)c2)c2ccccc21)Nc1ccc(F)cc1 | 44% (active)
11 | Fc1ccccc1/C=N/Nc1cc(N2CCCCC2)ncn1 | 9.65% (inactive)
12 | COCCNC(=S)N1CCN(C)CC1 | 2.77% (inactive)
13 | Cc1ccc(S(=O)(=O)N(Cc2cc3ccccc3[nH]c2=O)CC2CCCO2)cc1 (stereo not drawn) | 11.6% (inactive)
14 | Cn1c(N2CCOCC2)c(C=O)c2ccccc21 | 13.5% (inactive)
15 | CCO[C@H]1OC(C(=O)NCc2ccccc2)=C[C@@H](c2coc3ccccc3c2=O)[C@@H]1CCCO | -9.63% (inactive)
16 | COc1cc(NS(=O)(=O)c2ccc3ccccc3c2)c2ncccc2c1 | 50.3% (active)
17 | Cc1nn2c(=O)cc(COC(=O)c3ccc(NC(=O)C(C)(C)C)cc3)nc2s1 | -2.19% (inactive)
18 | CCC(CC)C(=O)N1CC(=O)Nc2ccc(Br)cc2C1c1ccccc1 (stereo not drawn) | -1.94% (inactive)
19 | CCCCCCC(=O)Nc1nc(C)c(-c2csc(Nc3cccc(OC)c3)n2)s1 | -13.8% (inactive)
20 | COc1ccc(C2OC(=O)CC2C(=O)NC(C)C)cc1 (stereo not drawn) | 4.68% (inactive)
21 | C=CCNC(=O)C1CC=CCC1C(=O)O (stereo not drawn) | 4.38% (inactive)
22 | CCC(C)c1ccc(NC(=O)COC(=O)C2CCCC2)cc1 (stereo not drawn) | -5.48% (inactive)
23 | COc1ccc([N+](=O)[O-])cc1C1NN=C(c2cccc3ccccc23)S1 (stereo not drawn) | -3.56% (inactive)
24 | CC1CCCCC1NC(=O)Cn1cnc2c1c(=O)n(C)c(=O)n2C (stereo not drawn) | 5.44% (inactive)

Row | Compound | inhibition
25 | CCOc1ccc(NS(=O)(=O)c2ccc(C)c(C(N)=O)c2)cc1 | -4.92% (inactive)
26 | COc1ccccc1/C=C/C1=NC(=C\N(C)C)/C(=O)O1 | 54% (active)
27 | CCOC(=O)[C@]12CCC=C1N(Cc1ccco1)C(=O)[C@H](CC(=O)NCc1cccc(C(F)(F)F)c1)C2 | 5.67% (inactive)
28 | O=C(CSc1ccc(/C=N/NC(=O)c2cccc(F)c2)o1)Nc1ccccc1 | -3.46% (inactive)
29 | COc1cccc(Nc2nnc(SCC(=O)N3CC(C)OC(C)C3)s2)c1 (stereo not drawn) | -4.5% (inactive)
30 | CC1Cc2ccccc2N1CC(=O)Nc1ccc2c(c1)OC(F)(F)O2 (stereo not drawn) | -5.99% (inactive)
31 | NS(=O)(=O)c1ccc2nc(NC(=O)CS(=O)(=O)c3ccc(F)cc3)sc2c1 | 1.17% (inactive)
32 | COCCn1c(Cc2cccn2C)nnc1SCC(=O)Nc1nccs1 | -1.55% (inactive)
33 | O=C(O)CCc1nc2cc(Cl)ccc2n(Cc2ccccc2)c1=O | 9.12% (inactive)
34 | COc1ccc(C2c3[nH]c4ccccc4c3CCN2CCCn2cccn2)cc1C (stereo not drawn) | 49.4% (active)
35 | Cc1nc2ccc(S(=O)(=O)NCC(=O)O)cc2s1 | 7.99% (inactive)
36 | Oc1ccccc1CNc1ncc(Br)cc1Br | -3.76% (inactive)
37 | COc1ccc(CNC(=O)[C@@H]2CC=C[C@@H]3CCN(C4CC4)C(=O)[C@@H]32)cc1 | 4.74% (inactive)
38 | CC(C)Cc1nc(N2CCOCC2)c(C#N)c2c1CCC2 | 44.8% (active)
39 | O=C(Nc1cc(-c2nn(CC(=O)N3CCCCC3)c(=O)c3ccccc23)ccc1N1CCOCC1)c1ccc(Cl)cc1 | 20.1% (inactive)
40 | Cc1ccc(O)c(NC(=S)NC(=O)COc2ccc(Br)cc2)c1 | 12.7% (inactive)
41 | Cc1cc(C)c2[nH]c(=O)c(CN(Cc3ccccc3)C(=S)NCCCN(C)C)cc2c1 | 2.15% (inactive)
42 | CC(Oc1ccccc1[N+](=O)[O-])C(=O)N/N=C/c1ccoc1 (stereo not drawn) | -9.94% (inactive)
43 | O=C(NC(=S)Nc1ccc(Cl)c(C(=O)O)c1)c1cncc(Br)c1 | -4.06% (inactive)
44 | CCCC(=O)N1CCC1(C)C(=O)NS(=O)(=O)c1ccc(Cl)cc1 (stereo not drawn) | 5.26% (inactive)
45 | O=C(Nc1c(Br)cc2c(c1Br)Cc1ccccc1-2)C(F)(F)F | -31.9% (inactive)
46 | CC(=O)N1c2ccc(S(=O)(=O)N(C)CC(=O)N(C)Cc3ccccc3)cc2CC1C (stereo not drawn) | 1.96% (inactive)
47 | COc1ccccc1/C=C/C(=O)NC(=S)N1CCOCC1 | -10.5% (inactive)
48 | COc1ccc(CCNC(=O)CCCCCNC(=O)N2CCn3c2nc2ccccc23)cc1OC | 7.99% (inactive)

Row | Compound | inhibition
49 | Cc1ccc(-n2c(SCC(=O)Nc3ncc(Cl)cc3Cl)nc3ccccc32)cc1 | 3.23% (inactive)
50 | O=C(NNc1c2ccccc2nc2ccccc12)c1cc2ccccc2cc1O | -10.9% (inactive)
51 | Cc1ccc(NC(=O)COc2ccc(/C=N\NC(=O)c3cccnc3)cc2)cc1C | 56% (active)
52 | Cc1ccc(CSCC(=O)N(C)CC(=O)Nc2ccc(C)cc2)cc1 | 5.66% (inactive)
53 | COc1ccc(CNC(=O)C(=O)N2CCC3(CC2)OCCN3S(=O)(=O)c2ccc(C)cc2)cc1 | 4.54% (inactive)
54 | C[N+](C)(C)CCNC(=O)c1c[nH]c2ccccc12 | 16.8% (inactive)
55 | CCN(CC(=O)Nc1c(F)cccc1F)C(=O)c1ccc(-c2ccccc2)cc1 | 4.05% (inactive)
56 | Cc1noc(C)c1COc1cccc(C(=O)Nc2cccnc2)c1 | -1.48% (inactive)
57 | Cc1cc(NC(=O)c2ccccc2C)no1 | -11.1% (inactive)
58 | O=C(NC1CC1)C(Cc1ccccc1)NS(=O)(=O)c1ccccc1F (stereo not drawn) | -5.68% (inactive)
59 | O=C(COc1ccccc1Cl)N1N=C(c2cccs2)CC1c1ccco1 (stereo not drawn) | 39.1% (active)
60 | COc1ccc(C2CC(c3cccs3)=NN2C(=O)CSc2nnc(N)s2)cc1OC (stereo not drawn) | -4.71% (inactive)
61 | Cc1ccc(S(=O)(=O)NCCc2nnc3ccc(SCc4cccnc4)nn23)cc1 | -3.01% (inactive)
62 | Cn1c(=O)c(C(=O)Nc2ncccn2)c(O)c2ccccc21 | 27.6% (inactive)
63 | O=C(CCl)NNc1cccc(Cl)n1 | 3.4% (inactive)
64 | O=C(C[C@@H]1C/C=C\CCC(=O)OC[C@@H]2CCCN2C1=O)NCCO | -13.4% (inactive)
65 | C=CCNC(=O)c1ccc2c3n(nc2c1)-c1ccc(C)cc1CO3 | 49.5% (active)
66 | CC(C)c1ccc2oc(=O)cc(CN3CCN(Cc4ccccc4)CC3)c2c1 | 8.04% (inactive)
67 | COC(=O)C1(C(=O)OC)C[C@H](c2ccccc2)N(Cc2ccccc2OC)[C@@H]1c1ccccc1 | -0.75% (inactive)
68 | COc1ccc(N2CC(C(=O)N[C@@H](C)C(=O)N3CCCCC3)CC2=O)cc1 (stereo partly drawn) | -5.41% (inactive)
69 | O=C(NNC(=S)NC1CC2CCC1C2)c1ccc(Cl)cc1 (stereo not drawn) | 62.7% (active)
70 | CCOC(=O)c1cc(C(=O)Nc2ccc(S(=O)(=O)Nc3ccc(OC)cc3)cc2)nn1C | -1.03% (inactive)
71 | COc1ccc2[nH]c(=O)c(CN(CC3CCCO3)C(=O)Nc3ccccc3)cc2c1 (stereo not drawn) | 21.1% (inactive)
72 | Cc1cc(N)n2nc(-c3ccc(C(C)(C)C)cc3)cc2n1 | 40.5% (active)

Row | Compound | inhibition
73 | O=C(NC(Cc1c[nH]c2ccccc12)C(=O)N/N=C/c1ccc(Br)cc1)c1cccs1 (stereo not drawn) | -5.72% (inactive)
74 | O=C(CN1CCN(C(=O)C2CCCO2)CC1)Nc1c(Cl)cccc1Cl (stereo not drawn) | 10.6% (inactive)
75 | O=C(O)C1C2C=CC(C2)C1C(=O)NCc1ccccc1 (stereo not drawn) | -4.12% (inactive)
76 | CC(=O)Nc1ccc(S(=O)(=O)N(CCc2ccccc2)CC(=O)N/N=C/c2ccc(C(=O)O)cc2)cc1 | -5.24% (inactive)
77 | COc1ccc(NC(=O)CCC(=O)N2CCN(S(=O)(=O)c3ccc(C)cc3)CC2)c(OC)c1 | 2.78% (inactive)
78 | COC(=O)c1sc(-c2ccc(C(C)(C)C)cc2)cc1NC(=O)/C=C/C(=O)O | -17% (inactive)
79 | COC(=O)c1ccc2c(c1)S(=O)(=O)NC(=NCCCN1CCOCC1)S2 | -10.1% (inactive)
80 | COC(=O)C1=CN(c2ccc(F)c(F)c2)C=C(C(=O)OC)C1c1ccc([N+](=O)[O-])cc1 | -12.5% (inactive)
81 | COC(=O)c1ccc2nc(-c3ccc(OC)c(OC)c3)c(Cc3ccccc3)n2c1 | 41.4% (active)
82 | N/C(Cc1ccc([N+](=O)[O-])cc1)=N\OC(=O)C1CCCCC1 | -35.6% (inactive)
83 | O=C(CSc1nnc(-c2ccncc2)n1C1CCCCC1)Nc1ccccc1 | -3.98% (inactive)
84 | O=C(CNC(=O)c1ccc(Br)o1)NCC1CCCO1 (stereo not drawn) | 10.6% (inactive)
85 | O=C(c1ccc(Cl)cc1)N1N=C(c2ccccn2)CC1(O)C(F)(F)F (stereo not drawn) | 46% (active)
86 | Cc1ccc(-n2ncc3c(Nc4cccc(C(=O)O)c4)ncnc32)cc1 | 38.5% (active)
87 | COc1ccc2oc(C(=O)NCC(Cc3ccccc3)N(C)C)c(C)c2c1 (stereo not drawn) | 43.3% (active)
88 | CCN1CCCC1CNC(=O)Cn1cnc2ccc(S(=O)(=O)N3CCC(C)CC3)cc2c1=O (stereo not drawn) | -2.38% (inactive)
89 | NC(=O)CN1CCCC1c1ccc2c(c1)OCCO2 (stereo not drawn) | 0.21% (inactive)
90 | Cc1nc2sc(C(=O)c3ccccc3)c(N)c2c2c1CCCC2 | 47.1% (active)
91 | Cc1cc(C)c(-c2c(O)c3ccccc3n(C)c2=O)c(C)c1 | 43.4% (active)
92 | C[C@H](O)[C@@H]1C(=O)N2CCc3ccc(N4CCOCC4)cc3[C@@H]2C[C@@H]1N(C)C(=O)C(C)(C)C | 22% (inactive)
93 | CCOc1cc(C(=O)Nc2c(C)ccc3nsnc23)cc(OCC)c1OCC | 41.7% (active)
